High-throughput results (PubChem BioAssay)
Gli-Sufu block – antagonists of Gli-Sufu signaling | Sufu-KO-LIGHT fibroblasts, Gli luciferase reporter luminescence | inhibition, % at 5 µM | 340,000 tested, 0.74% active | AID 588413;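 active means inhibition above about 55%, limit read from the data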;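 further: 0% = DMSO-treated cells and 100% = wells with medium but no cells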
NCOA3 inh – inhibitors of human steroid receptor coactivator 3 (SRC3) | AID 588352 | 360,000 tested, 0.17% active | inhibition, % at 3.6 µM | Q9Y6Q9 | HEK293 GAL4-SRC3 luciferase reporter, luminescence;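 active means inhibition above a per-campaign cutoff, the mean of all compounds plus 3 SD, cut at about 60% in these data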;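 further: 0% = DMSO-treated cells and 100% = gossypol-treated cells at 36 µM; higher means less SRC3-driven luciferase light from the GAL4 reporter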
NCOA2 inhibitor – human SRC2 (NCOA2) inhibition. Q15596. HEK293 GAL4-SRC2 luciferase reporter, luminescence. inhibition, % at 9 µM. 370,000 tested, 0.17% active. AID 651957;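 active means inhibition above the mean inhibition of all tested compounds plus 3 SD, set per campaign, cut at about 52% in these data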;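 further: 0% = DMSO treated cells and 100% = cells given Gossypol at 36 µM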
Target sequence (Q15596 whole entry, looked up, the tested form may be a part): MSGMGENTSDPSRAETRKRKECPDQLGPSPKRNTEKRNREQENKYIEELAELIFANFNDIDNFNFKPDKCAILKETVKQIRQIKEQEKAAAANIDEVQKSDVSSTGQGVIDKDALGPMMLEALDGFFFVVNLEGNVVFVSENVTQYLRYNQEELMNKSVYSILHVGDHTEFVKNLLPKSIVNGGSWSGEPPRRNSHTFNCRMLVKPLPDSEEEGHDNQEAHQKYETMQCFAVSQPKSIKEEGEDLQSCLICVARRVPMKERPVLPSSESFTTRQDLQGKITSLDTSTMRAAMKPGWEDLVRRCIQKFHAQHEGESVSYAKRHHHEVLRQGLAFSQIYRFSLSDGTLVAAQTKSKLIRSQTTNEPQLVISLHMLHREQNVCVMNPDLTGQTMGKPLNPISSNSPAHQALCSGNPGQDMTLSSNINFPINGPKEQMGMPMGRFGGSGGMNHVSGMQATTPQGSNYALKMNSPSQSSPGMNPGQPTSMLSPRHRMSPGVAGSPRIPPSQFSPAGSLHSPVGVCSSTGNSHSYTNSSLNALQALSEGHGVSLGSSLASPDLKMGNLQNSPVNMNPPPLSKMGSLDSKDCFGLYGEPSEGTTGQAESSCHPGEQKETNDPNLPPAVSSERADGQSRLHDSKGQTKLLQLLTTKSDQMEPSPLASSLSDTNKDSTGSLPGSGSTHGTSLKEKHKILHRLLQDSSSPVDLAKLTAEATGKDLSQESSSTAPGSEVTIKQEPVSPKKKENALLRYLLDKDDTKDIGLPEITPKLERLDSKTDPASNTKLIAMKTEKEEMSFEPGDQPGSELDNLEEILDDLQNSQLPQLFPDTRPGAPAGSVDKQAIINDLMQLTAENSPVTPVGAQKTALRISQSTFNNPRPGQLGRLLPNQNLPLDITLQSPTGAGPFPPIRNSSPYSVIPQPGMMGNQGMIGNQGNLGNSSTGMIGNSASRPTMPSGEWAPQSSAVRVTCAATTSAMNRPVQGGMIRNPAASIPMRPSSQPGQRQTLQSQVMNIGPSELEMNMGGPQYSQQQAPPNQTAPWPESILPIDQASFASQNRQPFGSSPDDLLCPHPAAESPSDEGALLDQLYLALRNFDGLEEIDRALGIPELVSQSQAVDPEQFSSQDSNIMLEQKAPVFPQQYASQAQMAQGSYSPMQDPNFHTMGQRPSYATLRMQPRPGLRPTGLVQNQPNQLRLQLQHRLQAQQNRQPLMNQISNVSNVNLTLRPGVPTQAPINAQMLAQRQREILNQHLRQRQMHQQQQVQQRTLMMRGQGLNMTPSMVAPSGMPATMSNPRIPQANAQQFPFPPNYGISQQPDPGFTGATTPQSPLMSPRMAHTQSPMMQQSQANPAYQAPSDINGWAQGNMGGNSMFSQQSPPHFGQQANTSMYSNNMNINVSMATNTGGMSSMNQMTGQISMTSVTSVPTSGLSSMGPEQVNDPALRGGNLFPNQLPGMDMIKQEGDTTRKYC
COUP-TFII inh – inhibitors of human COUP-TFII (NR2F2); P24468; HEK293T NGFI-A luciferase reporter, luminescence; inhibition, % at 8.6 µM; 370,000 tested, 0.7% active;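 active means inhibition above a per-plate cutoff, mean inhibition of test wells between control levels plus 3 SD, cut at about 38% in these data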;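 further: cells cotransfected with COUP-TFII expression vector driving the NGFI-A reporter; 0% = median of COUP-TF2 test wells and 100% = reporter-only cells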
NR5A2 inv ag – NR5A2 inverse agonism in reporter assay | O00482 | HEK293T StAR-luciferase reporter, LRH-1 transfected, 24 h | inhibition, % at 3.6 µM | AID 602396 | 360,000 tested, 0.13% active;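 active means inhibition above the mean inhibition of all tested compounds plus 3 SD, cut at about 73% in these data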;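 further: 0% = DMSO wells and 100% = reporter-only cells lacking LRH-1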
NCOA1 inh – inhibits human SRC1 coactivator; 360,000 tested, 0.12% active; HEK293 GAL4-SRC1 luciferase reporter, luminescence; inhibition, % at 3.6 µM; Q15788;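 active means inhibition above the campaign mean plus 3 SD, with each screening campaign given its own cutoff, cut at about 60% in these data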;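 further: 0% = DMSO treated cells and 100% = gossypol at 36 µM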
VP16 Luc counter – VP16 inhibition counter-screen for COUP-TFII; shares compounds with COUP-TFII inh; HEK293 Gal4-VP16 luciferase reporter, luminescence; inhibition, % at 8.5 µM; 2,500 tested, 25% active; AID 687007; in the data active means inhibition above about 13%
COUP-TFII conf – COUP-TFII (NR2F2) inhibition, confirmation assay; HEK293 NGFI-A luciferase reporter, luminescence; 2,500 tested, 45% active; AID 687008; inhibition, % at 8.5 µM; shares compounds with COUP-TFII inh;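 active means mean inhibition over three repeats above a set limit taken from the earlier primary screen, cut at about 38% in these data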;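 further: 100% = cells given the luciferase reporter alone without the COUP-TF2 vector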
Numbers without * were called inactive; / = no result given. This is a sample that favours compounds with a hit; in the whole collection about 1.3% have one here.

SMILES	Gli-Sufu block	NCOA3 inh	NCOA2 inhibitor	COUP-TFII inh	NR5A2 inv ag	NCOA1 inh	VP16 Luc counter	COUP-TFII conf
COC(=O)C1CN(Cc2ccccc2)CCS(=O)(=O)N1Cc1ccccc1F (stereo not drawn)	/	/	-2	-15	/	/	/	/
CCN(CC)S(=O)(=O)c1cccc(-n2c(O)c(C=Nc3ccccc3C(=O)O)c3ccccc3c2=O)c1	-6	29	37	47*	41	11	-30	42*
Cc1cc(Cl)ccc1OCC(=O)Nc1ccncc1	-35	0	-5	40*	22	-9	-28	23
COc1ccc(CCNC(=O)c2ccc(Cl)c(S(=O)(=O)N3CCCCCC3)c2)cc1	-5	12	16	63*	26	17	5	41*
Cc1cc(Cl)ccc1OCCCC(N)=O	0	-4	6	-3	-3	0	/	/
COC(=O)C(c1ccccc1)C(C(=O)OC)c1ccccc1 (stereo not drawn)	-6	1	-19	-16	-1	6	/	/
COc1c(C(CC(C)C)OC(C)=O)ccc2c1C(=O)OCc1cc(C)cc(O)c1O2 (stereo not drawn)	12	16	12	49*	12	12	0	8
CC1(C)CC(=O)C=C(C(=O)NC2CCCc3c2cnn3-c2cc(F)cc(F)c2)O1 (stereo not drawn)	18	-3	18	14	4	-21	/	/
COc1cc2c(c(OC)c1OC)-c1ccc(OC)c(=O)cc1C(NC(C)=O)CC2 (stereo not drawn)	45	24	-9	-79	28	-14	/	/
C=CCOc1ccc(CN(C)C(=O)CNC(=O)c2ccc(-c3ccccc3)cc2)cc1	-10	6	12	47*	22	1	1	36
N#CCCCc1cn(-c2cccc(-c3noc4c3C(=O)N(CC(=O)N3CCOCC3)CC4)c2)nn1	/	/	-44	2	/	/	/	/
CC(C)CNC(=O)OCc1cn(Cc2ccc(F)c(F)c2)nn1	/	/	-10	-15	/	/	/	/
CN(C)S(=O)(=O)Oc1cccc(C(=O)Nc2ccc(Cl)cc2)c1	-11	-36	-31	45*	-86	-40	-187	-12
CCOC(=O)N1CCN(C(=O)C[C@@H]2C(=O)N(Cc3ccc(OC)cc3)C3=CCN(C(=O)OC(C)(C)C)C[C@]32C(=O)OCC)CC1	/	/	-11	-3	/	/	/	/
Cc1ccccc1CN1CCCCC(NC(=O)c2ccc(-c3ccccc3)cc2)C1=O (stereo not drawn)	/	/	16	57*	/	/	-15	41*
CS(=O)(=O)N(CCC#N)Cc1ccc(/C=C2\C(=O)Nc3ccccc32)o1	4	51	46	38*	13	29	-3	21
Cc1ccc(NC(=O)c2cc(C)n(-c3ccccc3)c2C)cc1	46	66*	56*	70*	68	65*	60*	84*
c1ccc2c(c1)Nc1ccncc1S2	4	35	20	38*	-3	-4	4	14
S=C(NCc1ccc(Cl)cc1)NC1CCN(Cc2ccccc2)CC1	48	23	35	52*	15	-24	6	19
CCOc1ccccc1C1CC(=O)Nc2cc3c(cc21)OCCO3 (stereo not drawn)	46	-2	30	-23	37	14	/	/
CC(=O)Nc1ccc(Nc2cc(C)nc3c(-c4ccccc4)cnn23)cc1	-8	28	37	42*	16	24	-17	43*
CCOC(=O)N(C)C[C@@H]1OCc2cn(nn2)CCCC(=O)N([C@H](C)CO)C[C@H]1C	/	/	13	-1	/	/	/	/
CCCn1c(NC(=O)c2ccc(Cl)c(S(=O)(=O)N3CCCC3)c2)nc2ccccc21	-2	-9	21	44*	-1	-33	-8	15
Cc1ccc(S(=O)(=O)N(C)C)cc1NC(=S)NC12CC3CC(CC(C3)C1)C2	10	17	12	5	4	-1	/	/
CC1CCc2nc(N)c(C#N)c(-c3cccnc3)c2C1 (stereo not drawn)	-12	63*	39	52*	41	72*	14*	24
SMILES	Gli-Sufu block	NCOA3 inh	NCOA2 inhibitor	COUP-TFII inh	NR5A2 inv ag	NCOA1 inh	VP16 Luc counter	COUP-TFII conf
COC(=O)Cc1nnn2c1[C@H](C)[C@@H](OC)c1ccccc1-2	/	/	-8	2	/	/	/	/
CC(COc1ccc(OC(F)(F)F)cc1)CN1CCC(C(O)(c2ccccc2)c2ccccc2)CC1 (stereo not drawn)	/	/	14	7	/	/	/	/
O=C(c1ccc([N+](=O)[O-])cc1)N(Cc1ccc(Cl)cc1Cl)N1C(=O)CCCC1=O	23	-2	-2	-8	-23	-8	/	/
CCC(=O)Nc1cc2c3c(c1)CCN3C(=O)CC2	-11	20	10	-3	19	8	/	/
Cc1cc(C)cc(N2CCCn3c2nc2c3c(=O)n(CC(=O)OCc3ccccc3)c(=O)n2C)c1	9	-7	/	/	-3	-2	/	/
FC(F)(F)c1ccc2nc(CNc3nc(N4CCOCC4)nc4c3ncn4-c3ccsc3)[nH]c2c1	/	/	/	69*	/	/	23*	42*
COc1ccc(OCC(=O)Nc2ccc(S(=O)(=O)N3CCOCC3)cc2)cc1	-2	10	-2	6	7	1	/	/
COCCCn1cnn2c(=O)c3ccccc3nc2c1=O	/	/	-48	-23	/	/	/	/
Cc1cc(OCC(=O)Nc2ccncc2)cc(C)c1Br	-11	21	-1	58*	35	19	-3	37
Cc1ccc(Oc2ccc(OCC(=O)Nc3ccncc3)cc2)cc1	/	32	29	72*	61	40	19*	74*
CCCCCCCCCn1ccc(=N)cc1	89*	68*	31	77*	84*	52	22*	82*
CC(C)CCNc1nc(N)c([N+](=O)[O-])c(N2CCCCCC2)n1	15	29	19	41*	-6	13	-3	28
CC(C)Cc1ccc(C(C)C(=O)Nc2ccccc2O)cc1 (stereo not drawn)	38	15	33	49*	34	13	7	50*
O=C1c2cccc(O)c2C(=O)c2c(O)cc(CO)cc21	1	/	/	/	/	/	/	/
O=C(Nc1ccc2ncccc2c1)c1cc(-c2ccc(Cl)cc2)nc2ccccc12	/	/	-6	-5	/	/	/	/
O=C(CCCN1C(=O)/C(=C/c2ccccc2Cl)SC1=S)NNC(=O)c1cccnc1	-17	18	79*	54*	20	18	3	16
COc1ccc(C2CCc3cc4c(cc3C2=NOC(C)=O)OCO4)cc1OC (stereo not drawn)	/	-30	-2	44*	4	-11	-2	5
COC(=O)Cn1cccc1C(=O)c1ccccc1	1	8	1	-1	10	-9	/	/
COCCn1c(C)cc(C2=NNC(=Nc3ccccc3F)SC2)c1C	34	85*	84*	90*	87*	84*	36*	80*
c1ccc2[nH]c(CNc3nc(N4CCOCC4)nc4c3ncn4-c3ccsc3)nc2c1	/	/	/	52*	/	/	20*	46*
